Assay results published in PubChem BioAssay (Tox21).
Records with an inconclusive call do not appear. Active and inactive are the calls of the source. Calls come from the whole dose curve; as a rule, active = well fitted curve in the direction sought with a large enough effect in the repeat runs; inconclusive = weak or mixed curves; inactive = no such curve, though single readings can be large; an effect the other way counts as inactive or inconclusive.

Columns and labels:
[1] = qHTS RealTime-Glo MT Cell Viability Assay in HEK293 cells - 16 hour (AID 1224872); note: top concentration of the series differs between compounds; nearly all actives have a fitted effect of over 50% in size
Summary of the method: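 HEK293 cells seeded with NanoLuc/prosubstrate reagent, rested 5 h at 37 C, then dosed and kept at 37 C up to 40 h. Nonlytic real-time luminescence from viable cells read at 0, 8, 16, 24, 32 and 40 h.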

[2] = qHTS RealTime-Glo MT Cell Viability Assay in HepG2 cells - 8 hour (AID 1224873); note: nearly all actives have a fitted effect of over 55% in size
Summary of the method: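 HepG2 cells mixed with RealTime-Glo MT reagents (NanoLuc plus cell-permeant prosubstrate) were seeded at 600 cells/well, incubated 5 h at 37 C/5% CO2, then pinned with compounds in DMSO; nonlytic luminescence tracked viability during 40 h treatment.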

[3] = qHTS RealTime-Glo MT Cell Viability Assay in HEK293 cells - 40 hour (AID 1224874); details: RealTime-Glo luminescence; max response: active compounds read low; note: nearly all actives have a fitted effect of over 50% in size
Summary of the method: (§1)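 Tox21 screen in HEK293 using RealTime-Glo MT chemistry, with cells and reagent co-dispensed. Luminescence proportional to viable cell number was captured at intervals during 40 h compound exposure at 37 C.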

[4] = A CellTox Green Cytotoxicity Assay to monitor cytotoxicity in HEK293 cells - 24 hour (AID 1224875); note: series mostly up to about 77 µM; nearly all actives have a fitted effect of over 45% in size
Summary of the method: (§2)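 Seeding of HEK293 cells together with cytotoxicity dye preceded a 5 h incubation at 37 C/5% CO2. Test compounds in DMSO were then added and fluorescence monitored across 40 h.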

[5] = A CellTox Green Cytotoxicity Assay to monitor cytotoxicity in HepG2 cells - 16 hour (AID 1224876); note: nearly all actives have a fitted effect of over 45% in size
Summary of the method: (§3)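 Nonlytic assay: viable cells exclude the dye, so fluorescence scales with cell death. HepG2 at 600 cells/well, compounds added after 5 h, signal read across 40 h.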

[6] = qHTS RealTime-Glo MT Cell Viability Assay in HepG2 cells - 32 hour (AID 1224877); note: nearly all actives have a fitted effect of over 55% in size
Summary of the method: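 HepG2 cells (600/well) were dispensed with RealTime-Glo reagents, incubated 5 h at 37 °C, then treated with compounds in DMSO for up to 40 h. Nonlytic NanoLuc luminescence reflecting viable cells was read at each stated time point.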

[7] = A CellTox Green Cytotoxicity Assay to monitor cytotoxicity in HepG2 cells - 24 hour (AID 1224878); note: nearly all actives have a fitted effect of over 45% in size
Summary of the method: as §3

[8] = A CellTox Green Cytotoxicity Assay to monitor cytotoxicity in HepG2 cells - 40 hour (AID 1224879); note: nearly all actives have a fitted effect of over 40% in size
Summary of the method: as §3

[9] = qHTS RealTime-Glo MT Cell Viability Assay in HEK293 cells - 0 hour (AID 1224880); note: top concentration of the series differs between compounds; nearly all actives have a fitted effect of over 45% in size
Summary of the method: as §1

[10] = A CellTox Green Cytotoxicity Assay to monitor cytotoxicity in HEK293 cells - 32 hour (AID 1224881); note: nearly all actives have a fitted effect of over 40% in size
Summary of the method: as §2
% is set by controls: 0 for no effect and ±100 for the full control effect.

Cc1ccc([N+](=O)[O-])cc1Cl
inactive: Potency [1] | outcome [2] | max response [3] 0.878% | Potency [4] | Potency [5] | Potency [6] | Potency [7] | Potency [8] | outcome [9] | Potency [10]

O=C(CCCl)NCc1ccccc1
inactive: Potency [1] | outcome [2] | max response [3] -3.01% | Potency [4] | Potency [5] | Potency [6] | Potency [7] | Potency [8] | outcome [9] | Potency [10]

Cc1cn([C@@H]2O[C@H](CO)[C@@H](O)[C@@H]2F)c(=O)[nH]c1=O
inactive: Potency [1] | outcome [2] | max response [3] -1.92% | Potency [4] | Potency [5] | Potency [6] | Potency [7] | Potency [8] | outcome [9] | Potency [10]

CCCCCCCOC(=O)CCC
inactive: Potency [1] | outcome [2] | max response [3] 4.56% | Potency [4] | Potency [5] | Potency [6] | Potency [7] | Potency [8] | outcome [9] | Potency [10]

COc1ccccc1N1CCN(CCCNc2cc(=O)n(C)c(=O)n2C)CC1
inactive: Potency [1] | outcome [2] | max response [3] -21.2% | Potency [4] | Potency [5] | Potency [6] | Potency [7] | Potency [8] | outcome [9] | Potency [10]

NS(=O)(=O)c1cc(-c2nn[nH]n2)c(NCc2cccs2)cc1Cl
inactive: Potency [1] | outcome [2] | max response [3] -3.29% | Potency [4] | Potency [5] | Potency [6] | Potency [7] | Potency [8] | outcome [9] | Potency [10]

CC(C)C1=CC2=CC[C@@H]3[C@](C)(CCC[C@@]3(C)C(=O)O)[C@H]2CC1
inactive: Potency [1] | outcome [2] | max response [3] 3.7% | Potency [4] | Potency [5] | Potency [6] | Potency [7] | Potency [8] | outcome [9] | Potency [10]

CCC(=O)O[C@]1(C(=O)SCF)[C@H](C)C[C@H]2[C@@H]3C[C@H](F)C4=CC(=O)C=C[C@]4(C)[C@@]3(F)[C@@H](O)C[C@@]21C
inactive: Potency [1] | outcome [2] | max response [3] 2.57% | Potency [4] | Potency [5] | Potency [6] | Potency [7] | Potency [8] | outcome [9] | Potency [10]

CC(C)C[C@H](NC(=O)OCC1c2ccccc2-c2ccccc21)C(=O)O
inactive: Potency [1] | outcome [2] | max response [3] -12.9% | Potency [4] | Potency [5] | Potency [6] | Potency [7] | Potency [8] | outcome [9] | Potency [10]

CC(=O)O[C@H]1CC[C@@]2(C)C(=CC[C@@H]3[C@@H]2CC[C@]2(C)C(C(C)=O)=CC[C@@H]32)C1
inactive: Potency [1] | outcome [2] | max response [3] -20.5% | Potency [4] | Potency [5] | Potency [6] | Potency [7] | Potency [8] | outcome [9] | Potency [10]

CC/C=C\CCOC(=O)C(C)C
inactive: Potency [1] | outcome [2] | max response [3] -2.11% | Potency [4] | Potency [5] | Potency [6] | Potency [7] | Potency [8] | outcome [9] | Potency [10]

N#CSCC(=O)O
inactive: Potency [1] | outcome [2] | max response [3] 0.0274% | Potency [4] | Potency [5] | Potency [6] | Potency [7] | Potency [8] | outcome [9] | Potency [10]

COc1nc(C)nc(NC(=O)NS(=O)(=O)c2ccccc2OCCCl)n1
inactive: Potency [1] | outcome [2] | max response [3] 6.36% | Potency [4] | Potency [5] | Potency [6] | Potency [7] | Potency [8] | outcome [9] | Potency [10]

CCC/C=C/CO
inactive: Potency [1] | outcome [2] | max response [3] 0.426% | Potency [4] | Potency [5] | Potency [6] | Potency [7] | Potency [8] | outcome [9] | Potency [10]

C[C@]12C(=O)OC(=O)[C@H]1[C@H]1C=C[C@@H]2C1
inactive: Potency [1] | outcome [2] | max response [3] 10.7% | Potency [4] | Potency [5] | Potency [6] | Potency [7] | Potency [8] | outcome [9] | Potency [10]

Cc1cc(S(=O)(=O)O)c(N)cc1Cl
inactive: Potency [1] | outcome [2] | max response [3] -1.1% | Potency [4] | Potency [5] | Potency [6] | Potency [7] | Potency [8] | outcome [9] | Potency [10]

O=C(O)c1ccccc1Nc1cc(Cl)ccc1C(=O)O
inactive: activity change, negative = cytotoxicity [1] 1.77% [at 15.8 µM] | viability change, negative = cytotoxic [2] 0.891% [at 15.8 µM] | max response [3] 2.59% | activity change [4] -4.95% [at 15.8 µM, active compounds read high] | cytotoxicity increase [5] 1.42% [at 15.8 µM] | activity change, negative = cytotoxic [6] -8.29% [at 15.8 µM] | cytotoxicity [7] 9.31% [at 15.8 µM] | cytotoxicity increase [8] 28.2% [at 15.8 µM] | activity change, negative = cytotoxicity [9] -6.06% [at 15.8 µM] | cytotoxicity increase [10] -11.6% [at 15.8 µM]

CC(C)(C)C1CCCCC1=O (stereo not given)
inactive: Potency [1] | outcome [2] | max response [3] 10.3% | Potency [4] | Potency [5] | Potency [6] | Potency [7] | Potency [8] | outcome [9] | Potency [10]
